# Compound activity: PubChem BioAssay, National Center for Advancing Translational Sciences (NCATS)
# A selection: hits, their analogues and other compounds. The true share with any hit is near 19%.
# VP16 counter: VP16 counterscreen qHTS for inhibitors of ROR gamma transcriptional activity; Potency, µM (titrated, usually from 53.6 µM), hits mostly inhibitors; Drosophila S2 Gal4-VP16 UAS-luciferase, luminescence, 20 h; 310,000 compounds, 3.5% hits;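 also: Gal4-VP16 expression switched on by copper sulfate through the metallothionein promoter; nearly all actives have a fitted effect of over 50% in size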
# DT40 TDP1 CPT: qHTS for Inhibitors of human tyrosyl-DNA phosphodiesterase 1 (TDP1): qHTS in cells in presence of CPT; chicken DT40 Tdp1-/-;hTDP1 cells + 20 nM CPT, ATP luminescence, 48 h; Potency, µM (top dose mostly 46.2 µM), usual class: inhibitors; 420,000 compounds, 12% hits; AID 686979, 2013; also: nearly all actives have a fitted effect of over 55% in size
#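 Chicken DT40 Tdp1-/- cells stably complemented with human TDP1 were seeded at 400 cells/well in medium containing 20 nM camptothecin, exposed to pin-transferred compounds, and grown at 37 °C for at least 48 hr. Viability was read as ATP luminescence.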
# DT40 TDP1 no CPT: qHTS for Inhibitors of human tyrosyl-DNA phosphodiesterase 1 (TDP1): qHTS in cells in absence of CPT; DT40 Tdp1-/- hTDP1 cells, no CPT, ATP luminescence, 48 h; Potency, µM (titrated, usually from 46.2 µM), hits mostly inhibitors; 420,000 compounds, 15% hits; also: nearly all actives have a fitted effect of over 55% in size
#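 Readout: luminescence from CellTiter-Glo after 30 min in the dark at RT. Cells: DT40 Tdp1-/- with stable hTDP1, 400/well. Exposure: compounds alone, ≥48 hr, 37 °C.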
# RORgamma inh: qHTS for inhibitors of ROR gamma transcriptional activity | Nuclear receptor ROR-gamma (Mus musculus), P51450 | Drosophila S2 Gal4-RORgamma UAS-luciferase reporter, 20 h | Potency, µM (series often up to 53.6 µM), most hits filed as inhibitors | 310,000 compounds, 5.4% hits; also: nearly all actives have a fitted effect of over 60% in size
# Target sequence (P51450 whole entry, looked up, the tested form may be a part): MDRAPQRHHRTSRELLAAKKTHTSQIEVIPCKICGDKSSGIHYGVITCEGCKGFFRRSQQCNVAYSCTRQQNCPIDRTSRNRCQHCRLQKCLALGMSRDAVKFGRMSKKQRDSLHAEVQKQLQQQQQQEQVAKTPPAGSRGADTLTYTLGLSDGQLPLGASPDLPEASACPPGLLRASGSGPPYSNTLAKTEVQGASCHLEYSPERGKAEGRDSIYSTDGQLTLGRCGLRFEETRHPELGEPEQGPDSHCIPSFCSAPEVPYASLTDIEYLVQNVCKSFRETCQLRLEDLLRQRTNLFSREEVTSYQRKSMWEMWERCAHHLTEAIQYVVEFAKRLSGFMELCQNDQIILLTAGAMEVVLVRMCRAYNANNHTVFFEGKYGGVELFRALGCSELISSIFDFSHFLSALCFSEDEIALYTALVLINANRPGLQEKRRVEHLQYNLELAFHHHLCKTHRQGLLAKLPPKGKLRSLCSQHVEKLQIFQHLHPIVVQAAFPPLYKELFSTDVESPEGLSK
#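 Compounds are pin-transferred onto Drosophila Schneider cells expressing a copper-inducible Gal4–ROR gamma transactivation domain fusion. After 1 hr, copper sulfate is added to 700 uM final; luciferase is read 20 hr later.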
# TDP1 inh: qHTS Assay for Inhibitors of Tyrosyl-DNA Phosphodiesterase (TDP1); Tyrosyl-DNA phosphodiesterase 1 (Homo sapiens), Q9NUW8; recombinant TDP1, AlphaScreen DNA substrate cleavage; Potency, µM (series often up to 130 µM), most hits filed as inhibitors; 350,000 compounds, 0.28% hits; also: nearly all actives have a fitted effect of over 40% in size
#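 Signal: AlphaScreen proximity between streptavidin donor and anti-FITC acceptor beads on intact substrate. Reaction: Tdp1 1 nM, substrate 15 nM final, 5 min RT after 15 min compound preincubation.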
# Hits are given with their value; n = inactive; u = inconclusive; x = not tested or not shown; [ ] = dose if it differs, or a comment. Calls follow the shape of the dose curve; as a rule, active = well fitted curve in the direction sought with a large enough effect; inconclusive = small, poorly fitted or top-dose-only effect, or another doubt; inactive = no such curve, though single readings can be large; an effect the other way counts as inactive or inconclusive.
SMILES,VP16 counter,DT40 TDP1 CPT,DT40 TDP1 no CPT,RORgamma inh,TDP1 inh
Cc1cc(Cl)ccc1C(O)c1ncc(-c2ccc(Cl)cc2)[nH]1 (centres undefined),x,13µM,u,x,x
O=C(Nc1cccc(C(=O)OCc2cc(=O)n3c4c(sc3n2)CCCC4)c1)c1ccccc1,x,u,16µM,x,n
c1cnc2c(OCc3nc4ccccc4[nH]3)cccc2c1,u,n,n,u,n
Oc1c(Br)cc(Br)cc1/C=N/c1nccs1,x,u,18µM,x,n
CC1=C(C(=O)OC2CCCCCCC2)C(c2cc3c(cc2Br)OCO3)CC(=O)N1 (centres undefined),n,u,u,n,n
Cc1ccc(Cn2c(C3CCCN3c3nc(-c4ccc(F)cc4)cs3)nc3cc(C(F)(F)F)ccc32)cc1 (centres undefined),x,18µM,21µM,x,x
Cc1ccc(CNC(=O)CCSCc2cnn(-c3ccccc3)c2-n2cccc2)cc1,x,18.4µM,14.6µM,x,n
COc1ccc(Cc2nnc(NC(=O)Cc3cccs3)s2)cc1OC,u,n,n,n,x
COc1ccc(Cl)cc1NC(=O)NC(C)c1ccncc1 (centres undefined),n,n,u,n,n
CC(C)(C)OC(=O)N1CCC(c2c(C(=O)N3CCC(c4ccccc4)C3)cnn2-c2cccc(Cl)c2)CC1 (centres undefined),x,18µM,15µM,x,n
COc1ccccc1NC(=O)C(=O)NCCC1CCCCN1S(=O)(=O)c1cccs1 (centres undefined),x,29µM,18µM,x,n
COc1ccc(-c2cccc(C(=O)Nc3cccc(C(=O)O)c3)c2)cc1,n,n,n,n,n
COc1ccc(CNC(=O)C(C)N(Cc2ccccc2OC)C(=O)c2snc(C(N)=O)c2N)cc1 (centres undefined),n,u,u,10µM,x
CCc1nnc(NC(=O)c2ccc(S(=O)(=O)N3CCCCC3)cc2)s1,n,n,n,n,n[0.0935 µM]
COc1ccc(Br)cc1CNC(=O)CCCn1c(=O)c2cccn2c2cccnc21,x,u,18µM,x,n
O=C1CC(c2ccco2)CC(O)=C1C=Nc1cc(Cl)ccc1O (centres undefined),u,15µM,18µM,n[10 µM],u
CCC1(C)COC2(OC1)C(=O)Nc1ccccc12 (centres undefined),n,n,n,n,n
CCOc1ccccc1NC(=O)COC(=O)c1ccccc1SCC(=O)N1CCCC1,x,u,16µM,x,x
COc1ccc(N(C(=O)c2ccco2)C(C(=O)NC2CCCC2)c2ccc(N(C)C)cc2)cc1 (centres undefined),n,u,16.4µM,n,n
O=C1C=C(c2ccc3c(c2)OCO3)C[C@@H](c2ccc(Cl)cc2)C1,x,n,n,x,n
CC(C)c1ccc(N2C(=O)CSC23C(=O)N(Cc2cccc(F)c2)c2ccccc23)cc1 (centres undefined),x,x,x,x,n
CC1CCc2cc(F)ccc2N1C(=O)c1cccnc1 (centres undefined),n,n,u,n[1.91 µM],x
CCNC(=O)C1(C)CCCN1Cc1c(F)cccc1F (centres undefined),x,u,16.4µM,x,x
Nc1nc(SCc2ccccc2Cl)[nH]c(=O)c1-c1ccccc1,n,n,n,n,n
COc1ccccc1C(CCN(Cc1ccccc1)C(C)=O)c1ccco1 (centres undefined),n,u,16µM,u,n
SMILES,VP16 counter,DT40 TDP1 CPT,DT40 TDP1 no CPT,RORgamma inh,TDP1 inh
O=C(CSC1=NCCS1)Nc1ccnc2ccccc12,4µM,6.5µM,9.2µM,n,n
Cc1cc(NC(=O)CC(F)(F)F)n(-c2ccccc2)n1,n,n,n,n,n
N/C(Cn1nnc(-c2ccccc2)n1)=N\O,n,n,n,n,n
O=C(Nc1cccnc1)c1ccc(-c2ccc(Cl)cc2)o1,n,n,n,n,n
Cc1cc(NC(=O)c2ccc(S(=O)(=O)N3CCOCC3)cc2)nc2c1c(=O)oc1ccccc12,n,x,x,n,n
Cn1cccc1/C=N/NC(=O)c1cccc(OC(F)(F)C(F)F)c1,u,n,n,10µM,n
COc1cc2nc(N(CCN(C)C)C(=O)c3ccc(S(=O)(=O)N(C)CC4CCCO4)cc3)sc2cc1OC (centres undefined),n,n,n,n,n
CC1(C)C(c2cccs2)=[N+]([O-])C2(CCCCC/C2=N\NC(N)=S)N1O (centres undefined),n,n,n,0.63µM,n
COc1ccc(-c2nnc3n(CCc4ccccc4)c(=O)c4ccccc4n23)cc1OC,u,u,23µM,n,n
CC(C)CC1C(=O)N(Cc2cn(Cc3ccco3)nn2)CCS(=O)(=O)N1Cc1ccc(-c2ccc(Cl)cc2)cc1 (centres undefined),x,18µM,13µM,x,x
COc1ccc(OC(=O)COc2ccc(C)cc2)cc1,n,n,n,n,n
O=C(CSCc1ccc(F)cc1)N1CCc2c([nH]c3ccccc23)C1c1ccc(F)cc1 (centres undefined),x,18µM,18µM,x,n
C[C@]1(CO)CCC[C@@]2(C)C1CC[C@@H](CO)[C@@H]2CCc1ccoc1 (some centres undefined),n,u,u,n,x
Cc1ccc(-c2cc(C(=O)NN=C3CCCC3)c3ccccc3n2)cc1,u,n,n,12.6µM,n
